Where “and” joins values, the source holds several entries; their conditions need not be identical. Equal entries are not always repeated. The campaign covered roughly 260,000 compounds. About 2,200 (0.85%) were called active. The full list was thinned out, with actives kept by preference. A number with no mark means an inactive call.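 Rule for the calls: active = compounds whose cAMP rise, as percent of the full-agonist control response, exceeds 60; inactive = the rest.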
The compounds below were run against Prostaglandin E2 receptor EP2 subtype (Homo sapiens) (UniProt P43116) (assay: EP2 receptor modulators, cAMP readout, primary screen, cell-based, HTRF cAMP, PGE2 stimulation (AID 940;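 note: rat C6 glioma line stably carrying human EP2 under a CMV promoter; the protocol text gives 20 µM as final concentration; 100% = response of wells given 1 µM PGE2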)). Conditions: EP2-expressing cells, cAMP HTRF FRET, PGE2 co-stimulation; at 25 µM; hits give high values.
Prostaglandin E2 receptor EP2 subtype (Homo sapiens), sequence (P43116 whole entry, looked up): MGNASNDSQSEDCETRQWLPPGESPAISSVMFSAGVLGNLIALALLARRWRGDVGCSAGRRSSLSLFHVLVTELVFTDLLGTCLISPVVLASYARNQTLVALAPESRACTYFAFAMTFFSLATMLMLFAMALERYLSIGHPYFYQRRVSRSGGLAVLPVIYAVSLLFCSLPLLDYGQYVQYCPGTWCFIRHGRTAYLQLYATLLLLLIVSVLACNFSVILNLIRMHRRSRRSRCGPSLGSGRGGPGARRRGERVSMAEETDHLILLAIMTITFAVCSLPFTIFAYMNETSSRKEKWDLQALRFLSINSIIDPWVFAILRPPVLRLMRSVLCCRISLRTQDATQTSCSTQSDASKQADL

Structure (SMILES) | induction
Clc1ccc(C=Nc2ccc3c(c2)Cc2ccccc2-3)c(Cl)c1 | 6.77%
CCc1nn(CC(=O)NCc2cccnc2)c(=O)c2cc3ccsc3n12 | 1.61%
Cc1cc(NC(=O)CSc2nc3cc(Cl)ccc3c(=O)n2Cc2ccco2)no1 | -4.33%
O=C(CSc1nnc(-c2ccccc2)o1)N1CCOCC1 | 1.42%
c1cncc(-c2nnc3n2C2(CCCCC2)Cc2ccccc2-3)c1 | 16.9%
COc1ccc2c(c1)C(C)=CC(C)(C)N2C(=O)CNCc1ccc2c(c1)OCO2 | 62.2% (active)
O=C(CN1CCCCC1)N1c2ccccc2Sc2ccc(C(F)(F)F)cc21 | 66.5% (active)
CCCNC(=O)C1COc2ccccc2O1 (centres undefined) | -4.2%
COc1ccccc1NC(=O)Cn1nc(C)n2c(cc3occc32)c1=O | -27.1%
CCC(C)c1ccc(O)c(/C=N/O)c1 (centres undefined) | 4.26%
COc1cc(C#N)ccc1OCc1nc(-c2ccccc2)no1 | -64.5%
CCOC(=O)c1c(C2CC2)csc1NC(=O)CSCc1c(C)noc1C | 75.9% (active)
CCn1c(COc2ccc(OC)cc2)nnc1SC(C)C(=O)Nc1ccccc1C (centres undefined) | 28.9%
COc1ccc(-c2csc(N3N=C(C)CC3=O)n2)cc1 | -82.9%
CC1Cc2ccccc2N1C(=O)c1cc2sccc2n1Cc1ccccc1 (centres undefined) | 54.1%
COC(=O)c1ccccc1NC(=O)CSc1nnnn1C | 20.6% and 0.97%
Cc1cc(-c2cccs2)nc(-n2cccc2)n1 | 62.7% (active)
C=CCNC(=O)[C@H]1C=CCN1S(=O)(=O)c1ccc(F)cc1 | -8.27%
Cc1ccc(C)c(NC(=O)c2ccc3nccnc3c2)c1 | -54%
COCCNCC(=O)N1CCc2ccccc21 | 10.7%
c1ccc(C(c2nnnn2Cc2ccc3c(c2)OCO3)N2CCN(C3CCCCC3)CC2)cc1 (centres undefined) | -64.5%
CC(=O)NCC(O)c1ccc([N+](=O)[O-])cc1 (centres undefined) | 1.39%
Cc1nc2nc(N)ccc2c(C)c1C | -9.42%
O=C(COC(=O)c1ccccc1)Nc1ccccc1Sc1ccccc1 | 68.5% (active)
Cc1cc2c(s1)c1cnn(CC(=O)NC(C)C)c(=O)c1n2C | -39.8%
CCOC(=O)C1=C(CN2CCc3ccccc32)NC(=O)NC1c1cccc([N+](=O)[O-])c1 (centres undefined) | 64.5% (active)
Nc1nonc1-c1nc2ccccc2n1Cc1ccc(F)cc1 | 28.5%
COc1cccc(/C(O)=C2/C(=O)C(=O)N(CCN(C)C)C2c2ccco2)c1 (centres undefined) | 2.05%
CC(=O)Nc1nonc1-c1nc2ccccc2n1Cc1ccccn1 | 4.24%
